Measurements as given in PubChem BioAssay (EPA / NIEHS).
Inconclusive results are not listed. The source made the active and inactive calls. How the source made its calls, unless noted: active means hit-call score of the fitted dose curve at least 0.9, where 1 is the maximum; inactive means score below 0.9.

Key:
[1] = read-out: succinate dehydrogenase complex iron sulfur subunit B (SDHB), SDHB (gene 6390); assay: LTEA_HepaRG_SDHB: Life Technologies and Expression Analysis (LTEA) Assay for succinate dehydrogenase complex iron sulfur subunit B (SDHB) using HepaRG (AID 2283528); settings: mRNA level, 48 h; actives raise or lower the signal
How it was run: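 HepaRG cells (~100,000/well, plated 48 h) exposed in duplicate for 48 h in serum-free induction medium to 8-point half-log series from 100 uM in 0.5% DMSO; mRNA by qRT-PCR normalised to ACTB, GAPDH, POLR2A; bidirectional fit versus DMSO.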

[2] = read-out: Signal transducer and activator of transcription 3 (Homo sapiens) (UniProt P40763); assay: LTEA_HepaRG_STAT3: Life Technologies and Expression Analysis (LTEA) Assay for Signal transducer and activator of transcription (STAT3) using HepaRG (AID 2283529); settings: mRNA level, 48 h; actives raise or lower the signal
How it was run: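 Differentiated HepaRG cells, serum-free induction medium, dosed 48 h in duplicate, 8 half-log concentrations from 100 uM in 0.5% DMSO. STAT3 mRNA by qRT-PCR, normalised to ACTB, GAPDH, POLR2A; bidirectional fit versus DMSO.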

[3] = read-out: solute carrier (SLCO1B1), SLCO1B1 (gene 10599); assay: LTEA_HepaRG_SLCO1B1: Life Technologies and Expression Analysis (LTEA) Assay for solute carrier (SLCO1B1) using HepaRG (AID 2283530); settings: mRNA level, 48 h; actives raise or lower the signal
How it was run: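 Differentiated human HepaRG cells, plated 48 h, switched to serum-free induction medium and exposed in duplicate for 48 h to 8 half-log concentrations (top 100 uM) in 0.5% DMSO. SLCO1B1 mRNA by TaqMan qRT-PCR, normalized to ACTB/GAPDH/POLR2A.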

[4] = read-out: sulfotransferase 2A1 (SULT2A1), SULT2A1 (gene 6822); assay: LTEA_HepaRG_SULT2A1: Life Technologies and Expression Analysis (LTEA) Assay for sulfotransferase 2A1 (SULT2A1) using HepaRG (AID 2283531); settings: mRNA level, 48 h; actives raise or lower the signal
How it was run: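 Differentiated human HepaRG cells in serum-free induction medium were exposed for 48 h to eight half-log concentrations (top 100 uM, 0.5% DMSO). SULT2A1 mRNA was measured by qRT-PCR, normalized to ACTB, GAPDH and POLR2A, and fitted bidirectionally against DMSO.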

[5] = read-out: Transforming Growth Factor (TGFA), TGFA (gene 7039); assay: LTEA_HepaRG_TGFA: Life Technologies and Expression Analysis (LTEA) Assay for Transforming Growth Factor (TGFA) using HepaRG (AID 2283532); settings: mRNA level, 48 h; actives raise or lower the signal
How it was run: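 Differentiated HepaRG cells exposed 48 hours in serum-free induction medium, 0.5% DMSO vehicle, 8-point half-log series from 100 uM, in duplicate. TGFA mRNA by TaqMan qRT-PCR, normalised to ACTB, GAPDH, POLR2A; bidirectional fit versus DMSO.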

[6] = read-out: Transforming Growth Factor (TGFB1), TGFB1 (gene 7040); assay: LTEA_HepaRG_TGFB1: Life Technologies and Expression Analysis (LTEA) Assay for Transforming Growth Factor (TGFB1) Transporter using HepaRG (AID 2283533); settings: mRNA level, 48 h; actives raise or lower the signal
How it was run: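 Differentiated human HepaRG cells in serum-free induction medium were exposed in duplicate for 48 h to eight concentrations (top 100 uM, half-log steps, 0.5% DMSO). TGFB1 mRNA was quantified by qRT-PCR, normalized to ACTB, GAPDH, POLR2A, and fitted bidirectionally against DMSO.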

TIMP1, TIMP1 (gene 7076) = assay: LTEA_HepaRG_TIMP1: Life Technologies and Expression Analysis (LTEA) Assay for TIMP1 using HepaRG (AID 2283534); settings: mRNA level, 48 h; actives raise or lower the signal;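 further: TaqMan qRT-PCR signal normalized to ACTB GAPDH and POLR2A housekeeping genes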
How it was run: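 Differentiated human HepaRG cells in serum-free induction medium were exposed 48 h to chemicals (8 half-log concentrations, top 100 uM, 0.5% DMSO). TIMP1 mRNA was quantified by TaqMan qRT-PCR, normalized to ACTB/GAPDH/POLR2A; bidirectional fit versus DMSO.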

[7] = read-out: Tumor necrosis factor receptor 1 (TNFRSF1A), TNFRSF1A (gene 7132); assay: LTEA_HepaRG_TNFRSF1A: Life Technologies and Expression Analysis (LTEA) Assay for Tumor necrosis factor receptor 1 (TNFRSF1A) using HepaRG (AID 2283535); settings: mRNA level, 48 h; actives raise or lower the signal
How it was run: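 Differentiated human HepaRG cells were exposed in duplicate for 48 h in serum-free induction medium to eight concentrations (top 100 uM, half-log steps, 0.5% DMSO). TNFRSF1A mRNA was quantified by qRT-PCR, normalized to ACTB, GAPDH and POLR2A, then fitted bidirectionally against DMSO.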

[8] = read-out: Thyroid Hormone Responsive (THRSP), THRSP (gene 7069); assay: LTEA_HepaRG_THRSP: Life Technologies and Expression Analysis (LTEA) Assay for Thyroid Hormone Responsive (THRSP) using HepaRG (AID 2283536); settings: mRNA level, 48 h; actives raise or lower the signal
How it was run: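 Differentiated HepaRG cells treated 48 h in serum-free induction medium with 8 half-log concentrations up to 100 uM (0.5% DMSO), duplicates. THRSP mRNA by TaqMan qRT-PCR normalised to ACTB, GAPDH, POLR2A; bidirectional fit versus DMSO.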

[9] = read-out: Cellular tumor antigen p53 (Homo sapiens) (UniProt P04637); assay: LTEA_HepaRG_TP53: Life Technologies and Expression Analysis (LTEA) Assay for Tumor Protein P53 (TP53) using HepaRG (AID 2283537); settings: mRNA level, 48 h; actives raise or lower the signal
How it was run: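 Differentiated HepaRG cells in serum-free induction medium exposed 48 h in duplicate to 8 half-log concentrations, top 100 uM, 0.5% DMSO. TP53 mRNA by TaqMan qRT-PCR (Fluidigm), normalized to ACTB, GAPDH, POLR2A; fitted bidirectionally versus DMSO.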

[10] = read-out: UDP glucuronosyltransferase (UGT1A1), UGT1A1 (gene 54658); assay: LTEA_HepaRG_UGT1A1: Life Technologies and Expression Analysis (LTEA) Assay for UDP glucuronosyltransferase (UGT1A1) using HepaRG (AID 2283538); settings: mRNA level, 48 h; actives raise or lower the signal
How it was run: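 Readout is UGT1A1 transcript level by qRT-PCR, normalized to three housekeeping genes, after 48 h chemical treatment of HepaRG cells. Concentrations ran from 100 uM down in half-log steps with 0.5% DMSO, and gain or loss relative to DMSO was fitted.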

[11] = read-out: UDP glucuronosyltransferase (UGT1A6), UGT1A6 (gene 54578); assay: LTEA_HepaRG_UGT1A6: Life Technologies and Expression Analysis (LTEA) Assay for UDP glucuronosyltransferase (UGT1A6) using HepaRG (AID 2283539); settings: mRNA level, 48 h; actives raise or lower the signal
How it was run: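 Human HepaRG cells were dosed for 48 h in serum-free induction medium with 0.5% DMSO vehicle, eight-point half-log series from 100 uM, in duplicate. UGT1A6 mRNA was measured by qRT-PCR, normalized to ACTB, GAPDH, POLR2A, and fitted bidirectionally against DMSO.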

[12] = LTEA_HepaRG_LDH_cytotoxicity: Cytotoxicity Assessment in the Life Technologies and Expression Analysis (LTEA) Assay (AID 2283563; active means hit-call score of the fitted dose curve at least 0.9, where 1 is the maximum)
How it was run: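 Differentiated human HepaRG cells, plated 48 h beforehand, were switched to serum-free induction medium and exposed for 48 h to eight half-log concentrations (top 100 uM) in 0.5% DMSO. LDH was measured in spent medium; activity was fitted relative to DMSO vehicle.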

[13] = TOX21_p53_BLA_p2_viability: Viability Assessment in the Tox21 HCT-116 p53 Agonism Beta-lactamase Assay, Phase 2 (AID 2283591; active means hit-call score of the fitted dose curve at least 0.9, where 1 is the maximum;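 further: compound exposure lasted 16 h at 37 °C; actives lower the ATP signal meaning cytotoxicity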)
How it was run: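 HCT116 p53-bla cells, 4000/well, dosed after 5 h plating (217-fold dilution of DMSO stocks) and incubated 16 h at 37C. Viability taken as cellular ATP by CellTiter-Glo luminescence after 30 min RT; signal loss marks cytotoxicity.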

[14] = biological target: Cellular tumor antigen p53 (Homo sapiens) (UniProt P04637); assay: TOX21_p53_BLA_p2_ratio: Tox21 HCT-116 p53 Agonism Beta-lactamase Assay, Ratio, Phase 2 (AID 2283592; active means hit-call score of the fitted dose curve at least 0.9, where 1 is the maximum)
How it was run: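 HCT116 cells carrying a p53-responsive beta-lactamase reporter were plated, incubated 5 h at 37C, then dosed with compounds in DMSO (217-fold dilution) for 16 h. CCF4-AM substrate was added for 2 h at room temperature; the 460/530 nm emission ratio gave gain-of-signal activity relative to DMSO.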

[15] = TOX21_p53_BLA_p3_viability: Viability Assessment in the Tox21 HCT-116 p53 Agonism Beta-lactamase Assay, Phase 3 (AID 2283593; active means hit-call score of the fitted dose curve at least 0.9, where 1 is the maximum;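 further: cells exposed to compound for 16 h before reading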)
How it was run: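 HCT116 cells, 4000/well, dosed 5 h after plating by pin transfer (217-fold dilution from DMSO stock) and incubated 16 h at 37C, 5% CO2. Viability read as ATP luminescence with CellTiter-Glo after 30 min at room temperature.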

[16] = biological target: Cellular tumor antigen p53 (Homo sapiens) (UniProt P04637); assay: TOX21_p53_BLA_p3_ratio: Tox21 HCT-116 p53 Agonism Beta-lactamase Assay, Ratio, Phase 3 (AID 2283596; active means hit-call score of the fitted dose curve at least 0.9, where 1 is the maximum)
How it was run: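 HCT116 p53-bla cells (4000/well) given compound in DMSO (217-fold dilution) after 5 h, incubated 16 h at 37C. CCF4-AM substrate 2 h at room temperature; 460/530 nm emission ratio, gain fitted against DMSO.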

[17] = read-out: X-box binding protein 1 (XBP1), XBP1 (gene 7494); assay: LTEA_HepaRG_XBP1: Life Technologies and Expression Analysis (LTEA) Assay for X-box binding protein 1 (XBP1) using HepaRG (AID 2283540); settings: mRNA level, 48 h; actives raise or lower the signal
How it was run: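 Differentiated human HepaRG cells in serum-free induction medium were exposed in duplicate for 48 h to eight half-log concentrations up to 100 uM in 0.5% DMSO. XBP1 mRNA was quantified by qRT-PCR, normalised to ACTB, GAPDH and POLR2A, with bidirectional fitting against DMSO.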

[18] = ATG_XTT_Cytotoxicity: Cytotoxicity Assessment in the Attagene TRANS-FACTORIAL HepG2 Assay (AID 2283584; active means hit-call score of the fitted dose curve at least 0.9, where 1 is the maximum)
How it was run: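 HepG2 human liver cells, transiently transfected with multiple GAL4-UAS reporter units, were dosed and read at 24 h by XTT as cell number. Loss of signal was fitted relative to DMSO negative control baseline.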

[19] = TOX21_p53_BLA_p4_viability: Viability Assessment in the Tox21 HCT-116 p53 Agonism Beta-lactamase Assay, Phase 4 (AID 2283597; active means hit-call score of the fitted dose curve at least 0.9, where 1 is the maximum;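 further: hits lower the luminescence signal meaning cytotoxicity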)
How it was run: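 HCT116 p53-bla cells (4000/well) rested 5 h at 37C, then received compounds in DMSO (217-fold dilution) for 16 h at 37C, 5% CO2. CellTiter-Glo was added after the CCF4-AM read, and luminescence was read after 30 min at room temperature.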

Measured: AC50

Sequence of Cellular tumor antigen p53 (Homo sapiens) (P04637 whole entry, looked up): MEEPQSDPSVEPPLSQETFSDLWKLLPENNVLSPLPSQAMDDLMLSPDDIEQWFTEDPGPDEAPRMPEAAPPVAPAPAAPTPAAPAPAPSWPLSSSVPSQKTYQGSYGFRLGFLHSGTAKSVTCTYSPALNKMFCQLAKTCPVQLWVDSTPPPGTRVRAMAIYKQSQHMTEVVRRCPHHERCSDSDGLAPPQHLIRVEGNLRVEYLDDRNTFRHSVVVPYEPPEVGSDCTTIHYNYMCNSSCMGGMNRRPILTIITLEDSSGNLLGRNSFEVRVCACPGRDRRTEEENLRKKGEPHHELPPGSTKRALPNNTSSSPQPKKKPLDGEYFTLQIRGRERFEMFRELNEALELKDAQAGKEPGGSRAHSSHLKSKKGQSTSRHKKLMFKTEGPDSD
Sequence of Signal transducer and activator of transcription 3 (Homo sapiens) (P40763 whole entry, looked up): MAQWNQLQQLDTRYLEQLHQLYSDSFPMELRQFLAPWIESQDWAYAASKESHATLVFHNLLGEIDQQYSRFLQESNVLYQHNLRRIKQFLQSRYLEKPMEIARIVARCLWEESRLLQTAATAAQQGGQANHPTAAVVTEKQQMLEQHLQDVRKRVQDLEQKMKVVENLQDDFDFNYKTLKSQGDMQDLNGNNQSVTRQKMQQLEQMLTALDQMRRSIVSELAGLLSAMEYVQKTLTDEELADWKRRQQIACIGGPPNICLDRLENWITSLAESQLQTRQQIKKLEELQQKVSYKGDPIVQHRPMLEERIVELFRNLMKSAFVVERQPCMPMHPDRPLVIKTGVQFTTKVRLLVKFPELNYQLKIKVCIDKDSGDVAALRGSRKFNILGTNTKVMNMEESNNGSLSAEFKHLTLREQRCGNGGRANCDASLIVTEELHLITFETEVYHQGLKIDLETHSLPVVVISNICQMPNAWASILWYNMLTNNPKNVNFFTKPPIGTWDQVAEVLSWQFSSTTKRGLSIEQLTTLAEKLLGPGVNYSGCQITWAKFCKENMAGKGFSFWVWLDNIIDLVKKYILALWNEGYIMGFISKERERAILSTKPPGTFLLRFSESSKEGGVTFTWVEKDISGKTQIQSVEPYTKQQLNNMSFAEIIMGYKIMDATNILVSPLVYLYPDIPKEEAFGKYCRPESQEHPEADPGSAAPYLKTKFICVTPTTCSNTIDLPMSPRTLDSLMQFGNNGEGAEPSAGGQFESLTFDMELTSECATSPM

C=CCc1ccc(OC)c(OC)c1
inactive: [1] | [2] | [4] | [6] | TIMP1, TIMP1 (gene 7076) | [7] | [8] | [9] | [10] | [11] | [12] | [13] | [14] | [15] | [16]
active: [3] 0.315 µM | [5] 9.92 µM

CC(C)c1cccc(C(C)C)c1NC(=O)NS(=O)(=O)c1cc(C(C)(C)O)co1
inactive: [1] | [2] | [3] | [4] | [5] | [6] | TIMP1, TIMP1 (gene 7076) | [7] | [8] | [9] | [10] | [11] | [17] | [12]

CC(=O)S[C@H](C(=O)N[C@H]1Cc2ccccc2[C@H]2CCC[C@@H](C(=O)O)N2C1=O)C(C)C
inactive: [1] | [2] | [3] | [4] | [5] | [6] | TIMP1, TIMP1 (gene 7076) | [7] | [8] | [9] | [10] | [11] | [12] | [14] | [16]

CCCCOC(=O)CCCCC(=O)OCCCC
inactive: [1] | [2] | [3] | [4] | [5] | [6] | TIMP1, TIMP1 (gene 7076) | [7] | [8] | [10] | [11] | [17] | [12]

CCCCCCCCCCCCCCOS(=O)(=O)O
inactive: [1] | [2] | [3] | [4] | [5] | [6] | TIMP1, TIMP1 (gene 7076) | [7] | [8] | [9] | [10] | [11] | [17] | [12] | [18] | [14] | [15] | [16]
active: [13] 74.2 µM | [19] 73.1 µM

COC(=O)CCC(=O)OC
inactive: [1] | [2] | [3] | [4] | [5] | [6] | TIMP1, TIMP1 (gene 7076) | [7] | [8] | [9] | [10] | [11] | [12] | [18] | [14] | [15] | [16] | [19]

C#CC(O)C(CC)CCCC (centres undefined)
inactive: [1] | [2] | [3] | [4] | [5] | [6] | TIMP1, TIMP1 (gene 7076) | [7] | [8] | [10] | [11] | [17] | [12]

OCC(O)CO
inactive: [1] | [2] | [3] | [4] | [5] | [6] | TIMP1, TIMP1 (gene 7076) | [7] | [8] | [9] | [10] | [11] | [17] | [12]
